Pf Dd2 growth = blocks in vitro growth of P. falciparum Dd2 | P. falciparum Dd2 growth, SYBR Green, 72 h | Potency, µM (doses to about 28.9 µM), for the others: at the top dose activity, negative = inhibition, actives largely listed as inhibitors | 120,000 tested, 4.3% active | AID 1347417; active = well fitted inhibition curve with a large enough effect;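 note: plate controls were DMSO vehicle for no effect and reference drug for full effect; nearly all actives have a fitted effect of over 65% in size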
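Readout: SYBR Green fluorescence, 485 nm excitation, 535 nm emission, after ~16 h lysis at 37C. Before that, Dd2-infected red cells (2.5% hematocrit) grew 72 h with compound, 29 uM top final concentration.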
* = called active by the depositor; i = inactive; [ ] = dose if it differs, or a comment. Only a selection was taken, and hits are over-represented in it overall. Potency is the fitted concentration of half-maximal effect.

SMILES	Pf Dd2 growth
CCn1cc(-c2ccc(Cl)cc2)cc1C(=O)NCc1ccncc1	i
COc1ccccc1CC(=O)N1CCCc2ncc(C(=O)Nc3ccc(OC)c(OC)c3)cc21	-34%
O=C(Nc1ccc(OC(F)(F)F)cc1)C1CCCN(S(=O)(=O)c2cccc3nonc23)C1 (configuration not stated)	50%
COc1ccc(-c2nc3c(c(SCc4ccc(Br)cc4)n2)Cc2c(CO)cnc(C)c2O3)cc1	1.1µM*
CC(=O)Nc1ccc(CNC2(Cc3cc(-c4ccccn4)on3)COC2)cc1	-18%[44.1 µM]
COCCN1C(=O)c2cccn2CC1CNC(=O)c1ccc2ncccc2c1 (configuration not stated)	-6%
CCc1ccc(CN2CCc3nc(N4CCN(c5ccccc5F)CC4)ncc3C2)cc1	8.9µM*
Cc1cccc(CNC(=O)CCc2conc2-c2ccc(F)cc2)c1	-8%
Cc1ncsc1CCCNc1nc(-c2ccccn2)nc2c1CCNCC2	i
C[C@]1(CO)[C@H]2Cc3sc(NC(=O)c4ccc(F)cc4)nc3[C@@H](CC(=O)N3CCCCC3)[C@]2(C)CC[C@H]1O	i
Cc1cnc(C2CC2)n1CCNC(=O)C1CCN1C1CCCCC1 (configuration not stated)	-1%
CC(C)N1C(=O)C2(CCCCC2)C1C(=O)N1CCCCC1 (configuration not stated)	11%
Cc1nc(-c2cccc(NC(=O)N[C@H](C)c3onc(C)c3C(=O)O)c2)no1	17%[44.1 µM]
COc1cc(CNCCc2ccccc2C)ccc1OCC(O)CN1CCOCC1 (configuration not stated)	11µM*
O=C(c1n[nH]c2ccccc12)N1CCC(c2nc(C3CCOCC3)no2)CC1	i
COCCN1CCC2(CCC1=O)CCN(S(=O)(=O)c1cc(C)ccc1C)CC2	7%
COc1ccc(-c2cc3ccc(O)c(CN4CCCC(C)C4)c3oc2=O)cc1OC (configuration not stated)	4.5µM*
CN1C[C@@H](NC(=O)Nc2ccc(Cl)cc2)C[C@H]1c1nc(-c2ccc(F)cc2)no1	14µM*
Cc1ccc(NC(=O)N[C@@H]2C=C(C(=O)N[C@@H](Cc3ccc(O)cc3)C(N)=O)C[C@@H](O)[C@@H]2O)cc1	-21%
Cc1ccc(C(=O)Nc2c(C)nc3ccccn3c2=O)cc1	17%
Cc1ccc(NC(=O)C(=O)NCC(c2cccnc2)N2CCN(Cc3ccccc3)CC2)cc1Cl (configuration not stated)	3.5µM*
COc1ccc(CN2CC3(C2)C(=O)N(Cc2ccc(C)o2)C(=O)[C@@H]2C[C@@H](O)CN23)c2ccccc12	10µM*
Clc1ccc(-c2cnc([C@@H]3COCCN3CC3CC3)[nH]2)s1	i
CN1CC(c2ccccc2)CC2(CCN(C(=O)C3CCOCC3)CC2)C1 (configuration not stated)	-9%
Cc1ccc(C(=O)N2CCC(c3nn(Cc4ccccc4)c(=O)[nH]3)CC2)cc1	-8%
SMILES	Pf Dd2 growth
COc1ccccc1C(O)c1nc(Nc2cccc(F)c2)n[nH]1 (configuration not stated)	i
COc1ccc(CCC(=O)N2[C@@H]3CC[C@H]2CC(NC(=O)c2ccncc2)C3)cc1 (some centres not stated)	0%
CC(=O)Nc1ccc(CN2CC[C@H](c3nnc(C)o3)C2)cc1	8%[44.1 µM]
O=C(N[C@@H]1CN(C(=O)c2cc(-c3ccc(F)cc3)n[nH]2)CC[C@@H]1CO)C1CC1	-15%
C1=C(c2cc(-c3cccc4[nH]ccc34)cn3cncc23)CCOC1	-24%[44.1 µM]
Cc1ccc(NC(=O)N2CCC(CCNC(=O)CCC3CCCC3)CC2)cc1	-14%
COc1ccccc1OCCn1c(COc2cc(C)ccc2C)nc2ccccc21	6.3µM*
O=C(NC[C@H]1OC[C@@H](NCc2ncc[nH]2)[C@@H]1O)C1CCCC1	-2%[44.1 µM]
COc1ccc(CN2CCc3oc(C)c(C(=O)NCc4cccnc4)c3C2)cc1	11µM*
O=C(O)c1ccc(CN2C[C@H](O)C[C@H]2c2nc(C3CC3)no2)cc1	-8%[44.1 µM]
CCC(=O)N1CCC2(CCC(=O)N(CC3CC3)CC2)CC1	-3%
Cc1c(C(=O)NCc2ccc(F)cc2)sc2nc3n(c(=O)c12)CCC3	4%
CN1CCc2nc3sc(C(=O)Nc4cccc(C#N)c4)c(N)c3cc2C1	-23%
CCN1CC(NC(=O)c2cccc(S(=O)(=O)N(C)CCO)c2)CC1=O (configuration not stated)	-14%
Cc1nc2ccc(S(=O)(=O)NCC(=O)Nc3ccc(C)c(Cl)c3)cc2s1	i
CCS(=O)(=O)Nc1ccc(C2(C(=O)NCc3ccccc3)CCCCC2)cc1	i
O=C(c1ccc2c(c1)OCO2)N1CCN(C2CCNCC2)C(=O)C1	-4%
CC(C)c1ccc(C(C)NC(=O)CN2CCCc3nc(-c4ccccc4)ncc3C2=O)cc1 (configuration not stated)	i
COc1cccc(-c2cc(C(=O)Nc3ccc(F)cc3)[nH]n2)c1	2.5µM*
CCCN1C(=O)C(CC(=O)N2CCCCCC2)Sc2ncccc21 (configuration not stated)	-7%
CCOC(=O)c1c(C)n(-c2ccccc2)c2ccc(OC(=O)c3ccccc3)cc12	2.8µM*
COCCN1CCCCCC(O)c2cc(C(=O)NCCCc3ccccc3)ccc21 (configuration not stated)	-24%
CCc1ccccc1NC(=O)CCn1nc(C)c2c(C)n(-c3ccccc3)nc2c1=O	-24%
Cn1cnc(CN2CCNc3cc(Nc4ccccc4)ncc3C2)c1	i
O=C1Cc2c(-c3cccc(CO)c3)n[nH]c2CN1CC1CC1	12%[44.1 µM]
CC(C)(C)C(=O)N1CCCC(c2nn(-c3ccccc3)c(=O)[nH]2)C1 (configuration not stated)	i
